HT1080 IDH1KD tx: kills HT-1080 cells with IDH1 knockdown. HT-1080 IDH1 knockdown viability, ATP luminescence, 48 h. Potency, µM (titrated, usually from 46.1 µM), inactives show top-dose activity, negative = toxicity, most hits filed as cytotoxic. 360,000 tested, 2% active. AID 686971;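 note: potency is the fitted concentration of half-maximal effect; 0% = DMSO wells and -100% = cell-free medium wells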
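Viability of IDH1-knockdown HT-1080 fibrosarcoma cells was assessed by CellTiter-Glo after 48 h at 37 °C with titrated compound; concentration-effect curves were classified by fit quality and response size.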
IL-1B inflam inh: inflammasome signaling inhibition, IL-1 beta readout | 360,000 tested, 4.7% active | THP-1 LPS/ATP IL-1B secretion, AlphaLISA, 16 h; stronger effect = lower value | AID 743279 | activity change, % at 57.5 µM; in the data active = activity change below about -50%; inconclusive = mostly about -30% to -49%
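Secreted IL-1B measured by AlphaLISA bead assay after 16 h compound exposure of THP-1 cells; compounds (final up to 57.5 uM) added 1 h before LPS (250 ng/mL) and ATP (1.25 mM) stimulation; lower signal means less secretion.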
ELG1 repair inh: ELG1-dependent DNA repair inhibition; Potency, µM (titrated, usually from 46.1 µM), for the others: top-dose activity change, negative = inhibition, hits mostly inhibitors; 330,000 tested, 2.3% active; AID 504467; HEK293T ELG1-luciferase reporter, luminescence, 16 h; DNA damage induced by 5-fluorouridine; note: potency is the fitted concentration of half-maximal effect; nearly all actives have a fitted effect of over 55% in size
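Luminescence from the luciferase reporter, measured 30 min after ONE-Glo reagent at room temperature, was the read-out. Beforehand, 2,000 cells per well were exposed for 16 hr at 37 °C to 5-fluorouridine together with compound or vehicle.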
TDP1 cell noCPT: qHTS for Inhibitors of human tyrosyl-DNA phosphodiesterase 1 (TDP1): qHTS in cells in absence of CPT; DT40 Tdp1-/- hTDP1 cells, no CPT, ATP luminescence, 48 h; Potency, µM (series often up to 46.2 µM), for the others: at the highest dose activity change, negative = growth inhibition, usual class: inhibitors; 420,000 tested, 15% active; note: potency is the fitted concentration of half-maximal effect; nearly all actives have a fitted effect of over 55% in size
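Luminescent ATP content (CellTiter-Glo) served as the growth readout. Knockout chicken DT40 cells expressing human TDP1 were exposed to compounds without camptothecin for a minimum 48 hr at 37 °C.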
HT1080NT lethal: kills 2HG-producing HT-1080-NT fibrosarcoma cells; HT-1080-NT fibrosarcoma viability, CellTiter-Glo ATP luminescence, 48 h; Potency, µM (doses to about 46.1 µM), without a hit: at the highest dose activity, negative = less viability, hits mostly cytotoxic; 360,000 tested, 1.6% active;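 note: NT is the 2HG producing partner of a matched IDH1 knockdown line; potency is the fitted concentration of half-maximal effect; 0% = DMSO-treated cells and -100% = media-only wells without cells; nearly all actives have a fitted effect of over 55% in size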
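Fibrosarcoma NT cells, 750 per well in 5% FBS RPMI, were exposed to compound for 48 hours. Viability: CellTiter-Glo luminescence.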
TDP1 cell CPT: DT40-hTDP1 cell growth loss with CPT; AID 686979; 420,000 tested, 12% active; Potency, µM (top dose mostly 46.2 µM), for the others: at the highest dose activity change, negative = growth inhibition, hits mostly inhibitors; chicken DT40 Tdp1-/-;hTDP1 cells + 20 nM CPT, ATP luminescence, 48 h; note: potency is the fitted concentration of half-maximal effect; nearly all actives have a fitted effect of over 55% in size
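Chicken DT40 Tdp1-/- cells complemented with human TDP1, 400 cells/well, exposed to compounds plus 20 nM camptothecin for at least 48 h at 37 C; viability read as ATP content by CellTiter-Glo luminescence.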
* marks the source's active call; other numbers are inactive results; ? = inconclusive; . = no result given; [ ] = another dose, or the depositor's remark. The list is not random: actives were taken first. Their share in the collection is about 19%. Unless noted, calls come from the whole dose curve; as a rule, active = well fitted curve in the direction sought with a large enough effect; inconclusive = small, poorly fitted or top-dose-only effect, or another doubt; inactive = no such curve, though single readings can be large; an effect the other way counts as inactive or inconclusive. Unless noted, % is set by controls: 0 for no effect and ±100 for the full control effect.

SMILES	HT1080 IDH1KD tx	IL-1B inflam inh	ELG1 repair inh	TDP1 cell noCPT	HT1080NT lethal	TDP1 cell CPT
CCS(=O)(=O)N1CCC2(CC1)OCCN2S(=O)(=O)c1ccccc1	-2.3%	11.7	.	-19.2%	2.2%	-5.3%
Cc1cc(C)n(CC(=O)N2CCC(n3c(C(C)C)nc4cccnc43)CC2)n1	.	.	.	-9.5%	.	13.5%[9.04 µM]
COc1ccc(CCNC(=O)c2ccc3c(c2)CCN3S(=O)(=O)c2ccccc2)cc1OC	.	.	.	?	.	16.4µM*
Cc1ccc(Cl)cc1NC(=O)c1sc(-n2nc(C)c(Cc3ccc4c(c3)OCO4)c2C)nc1C	.	.	.	2.91µM*	.	?
COc1ccc(-c2cc(C(F)(F)F)n3nc(C(=O)N4CCCC4)cc3n2)cc1	17.6%	-2.2	-11.1%	-20.2%	18.6%	-28.8%
Nc1ncnc(N2CCOCC2)n1	28.2%	1.4	.	3.0%	12.9%	0.7%
O=C1C(Cc2ccccc2O)NC(=S)N1c1ccccc1 (centres undefined)	25.5%	19.2	3.0%	-16.8%	27.0%	-20.4%
COc1cccc(C2c3c(oc4cc(C)cc(C)c4c3=O)C(=O)N2CCc2ccc(OC)c(OC)c2)c1 (centres undefined)	.	.	.	4.5%	.	-31.2%
COc1ccc(N2C(=O)C(CC(=O)Nc3ccccc3)N(Cc3cccs3)C2=O)cc1 (centres undefined)	3.7%	-18.4	5.8%	?	-1.2%	?
Brc1ccc(CNCCCSc2nnnn2-c2ccccc2)cc1	.	.	.	16.4µM*	.	?
Cc1cc(C)c(S(=O)(=O)c2ccccc2C)c(OCC(C)(C)C)n1	-22.0%	-23.6	20.8%	9.2µM*	-24.4%	10.3µM*
Cc1ccc2c(c1)c1c(n2CC(O)CN2CCCCCC2)CCCC1 (centres undefined)	?	-74.0*	5.8%	14.6µM*	?	?
N#Cc1sc2nc(-c3ccccc3)cc(-c3ccco3)c2c1N	-4.2%	-9.1	11.6%	?	-6.8%	18.4µM*
CN1CCOc2cc(S(=O)(=O)N3CCN(c4nc(-c5cccs5)nc5ccccc45)CC3)ccc21	3.3%	.	.	?	14.8%	5.1%
O=C(CN1C(=O)S/C(=C\c2ccc(F)cc2)C1=O)Nc1cccc(S(=O)(=O)NCc2ccco2)c1	-10.0%	?	-3.4%	?	-22.6%	?
COc1ccc(OC)c(N=Nc2c(O)c3ccccc3[nH]c2=O)c1	?	11.4	.	18.4µM*	-28.9%	14.6µM*
CC1=NN(C(=O)Cc2ccccc2)C(O)(c2cccnc2)C1 (centres undefined)	?	22.4	14.9%	5.17µM*	?	4.61µM*
Cn1nc(-c2ccc(Cl)cc2)c2cc(C(=O)NCCCN3CCCC3)sc21	?	-88.7*	?	23.1µM*	?	?
CCC1(CC)Cc2ccccc2-c2nc(CN(C)C)[nH]c(=O)c21	-14.9%	-2.5	?	16.4µM*	?	?
O=C(COc1ccccc1)Nc1ccncc1Cl	1.6%	5.0	?	12.5%	5.6%	0.0%
CC(C)CC(=O)NC(c1ccccc1)c1c(O)ccc2ccccc12 (centres undefined)	-15.8%	-80.2*	?	?	-9.4%	?
Cc1cc(C)c(C)c(OCCCCN2CCCCC2)c1	2.2%	1.3	4.9%	-21.7%	14.5%	5.7%

Assay outcomes (PubChem BioAssay)
